Only some compounds are listed: those with a hit (about 2.7% of all), similar ones and a draw of the others.
INS-1E GSIS act = primary screen for activators of insulin secretion dependent on glucose, INS-1E cells, GLuc reporter luminescence | INS-1E GLuc reporter insulin secretion, 2-3 h | activation, % at 16.6 µM | 370,000 compounds, 0.61% hits;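 active = lowest replicate activation of at least 40%, so every replicate reaches that level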
PAX8 inh HTS = PAX8 transcriptional activity inhibition; inhibition, % at 12.6 µM; RMG-I TPO-luciferase reporter, SteadyGlo, 24 h; 360,000 compounds, 1.2% hits;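 active = mean replicate inhibition at least 60% with every replicate also reaching 60%; inconclusive = only one of the two criteria is met; inactive = mean below 60% and not all replicates reaching 60%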;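 also: luciferase light reporting Pax8 driven TPO promoter activity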
EWS-Fli block = blocks EWS/Fli oncoprotein-driven transcription; inhibition, % at 12.6 µM; A673 NR0B1-luciferase reporter, viability-normalised; 350,000 compounds, 0.67% hits;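 active = mean inhibition of at least 50% after viability correction, with every replicate also passing that limit; inconclusive = mean reaches 50% but only one of two replicates passes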;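 also: firefly luciferase signal divided by Alamar Blue viability fluorescence both relative to DMSO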
PGC1a acetyl inh = modulators of PGC1a acetylation; U2OS PGC1a acetylation, AlphaScreen anti-acetyl-lysine; with virally co-expressed GCN5 acetyltransferase; inhibition, % at 15.6 µM; 350,000 compounds, 0.17% hits; AID 651687;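 active = every replicate shows inhibition of at least 40%; inconclusive = mean inhibition at least 40% but some replicate below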
HIV Env fusion = blocks HIV Env-driven cell-cell fusion; HeLa-JRFL Env/CEM21 cell fusion, luciferase; inhibition, % at 12.3 µM; 360,000 compounds, 1.1% hits;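 active = mean replicate inhibition score of at least 50 and every replicate individually at or above 50; inconclusive = only one of the two criteria met; inactive = mean below 50 and not all replicates reaching 50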
F508del corr = CFTR F508del correction in bronchial cells; CFBE cells, YFP halide quenching; stimulated with forskolin plus potentiator P3; % fluorescence drop versus neutral controls; activity (quench increase), % at 7.58 µM; 350,000 compounds, 0.36% hits;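 active = mean added fluorescence quench of at least 8% versus neutral control, with both replicates also reaching 8%; inconclusive = only one of the mean or replicate conditions met; inactive = mean below 8% and not both replicates reaching 8%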;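 also: cells transiently co-express mutant CFTR-F508del with the halide-sensitive YFP; corrector assay measuring rescue of mutant channel to the surface after 24 h compound exposure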
DNA binding = binds DNA displacing acridine orange | shares compounds with EWS-Fli block | salmon sperm DNA acridine orange fluorescence polarization | AC35, µM (titrated, usually from 68 µM) | 640 compounds, 2% hits | AID 720586;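 active = fitted curve reaches a 35% signal fall AC35 below twice the sample's top valid tested dose, actives reach about 48 µM in these data; inactive = the rest, including activity in the rising direction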;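 also: lower polarization ratio signals compound binding to DNA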
Of the large screens only hits and unclear results are named; the others gave an inactive call (follow-up assays come after a bar, where shown).

C=C1C(=O)[C@@]23[C@H](O)C[C@@H]4C(C)(C)CC[C@H](O)[C@@]4(C)[C@@H]2CC[C@@H]1[C@H]3O	PAX8 inh HTS 112, EWS-Fli block 60 (no result: PGC1a acetyl inh) | DNA binding inactive
C/C(=N\NC(=O)c1cc2ccccc2cc1O)c1cc2ccccc2o1	none
COc1ccc(/C=C2\SC(=S)N(CCCC(=O)Nc3ccc(O)cc3)C2=O)cc1	EWS-Fli block 61 | DNA binding inactive
COC(=O)C[C@@H]1CC[C@@H]2[C@H](COc3ccc(NC(=O)Nc4cccc(C#N)c4)cc3C(=O)N2C)O1	EWS-Fli block 65 (no result: HIV Env fusion) | DNA binding inactive
CN(C)c1ccc(N=Nc2ccc(C(=O)O)cc2)cc1	EWS-Fli block 65 (no result: PGC1a acetyl inh) | DNA binding inactive
C[C@H](CO)N1C[C@H](C)[C@@H](CN(C)C(=O)c2ccc(F)cc2)Oc2ncc(-c3ccncc3)cc2C1=O	none (no result: PAX8 inh HTS)
CCCC(=O)Nc1ccc2c(c1)C(=O)N(C)C[C@H](OC)[C@H](C)CN(Cc1ccccc1F)[C@H](C)CO2	none (no result: PAX8 inh HTS, HIV Env fusion)
CN=c1scc(-c2ccccc2F)n1/N=C/c1ccc[nH]1	PAX8 inh HTS 96, EWS-Fli block 87, HIV Env fusion 67 | DNA binding inactive
COC(=O)[C@]12C[C@H](CC(=O)NCCCN3CCCC3=O)C(=O)N(CCC3=CCCCC3)C1=C[C@H](C(C)(C)C)O[C@@H]2C	none (no result: INS-1E GSIS act, PGC1a acetyl inh)
CN(C)c1ccc2c(c1)[C@@H]1C[C@@H](CC(=O)NCc3ccc(Oc4ccccc4)cc3)O[C@H](CO)[C@@H]1O2	EWS-Fli block 52, F508del corr 17 | DNA binding inactive
Cc1ccc(C(=O)OCC(=O)N2C(C)CCCC2C)cc1S(=O)(=O)N1CCOCC1 (stereo unspecified)	none (no result: HIV Env fusion)
COc1ccc(Cc2c(-c3ccco3)nc3ccc(Br)cn23)c(C)c1	none
CCN1C/C(=C/c2ccc(N3CCOCC3)cc2)C(=O)/C(=C/c2ccc(N3CCOCC3)cc2)C1	EWS-Fli block 70 (no result: PGC1a acetyl inh, HIV Env fusion) | DNA binding 15µM
C[C@@H]1CN([C@@H](C)CO)C(=O)Cc2cc(N(C)C)ccc2O[C@H]1CN(C)Cc1ccc(C(=O)Nc2ccccc2N)cc1	PAX8 inh HTS 77, EWS-Fli block 60 | DNA binding inactive
COc1ccc2nc(-c3ccc(F)cc3)sc2c1	EWS-Fli block 55 (no result: INS-1E GSIS act, PGC1a acetyl inh) | DNA binding inactive
O=C(C[C@H]1C[C@H]2c3cc(NS(=O)(=O)c4ccc(F)cc4)ccc3O[C@H]2[C@H](CO)O1)NCc1ccccn1	none (no result: PAX8 inh HTS, EWS-Fli block, PGC1a acetyl inh, HIV Env fusion, F508del corr)
O=C(NC(c1ccc(F)cc1)c1ccc2ccccc2n1)C1CCN(Cc2cccc(C(F)(F)F)c2)CC1 (stereo unspecified)	EWS-Fli block 58, HIV Env fusion 75 (no result: INS-1E GSIS act) | DNA binding inactive
C#CCOCCOCCOCCNc1nc(N2CCN(C(=O)CCCCCCCCCCNC(=O)Cn3cc(C[C@@H](C)O)nn3)CC2)nc(N2CCN(C(=O)CCCCCCCCCCNC(=O)[C@H](CO)n3cc(CCCSC)nn3)CC2)n1	EWS-Fli block 58 | DNA binding inactive
Cc1noc(C)c1NC(=O)Nc1ccc2c(c1)C(=O)N([C@@H](C)CO)C[C@@H](C)[C@H](CN(C)C(=O)Nc1ccccc1)O2	none (no result: PAX8 inh HTS)
CC(C)(C)N1C(=O)[C@H]2[C@@H](c3ccc(Br)cc3)N3C(=O)N(c4cccc(Br)c4)C(=O)[C@@]3(Cc3ccccc3)[C@H]2C1=O	none (no result: INS-1E GSIS act, PAX8 inh HTS, EWS-Fli block, HIV Env fusion, F508del corr)
C[C@H](CO)N1C[C@H](C)[C@H](CN(C)Cc2ccc(C(=O)Nc3ccccc3N)cc2)Oc2ccc(NC(=O)C3CC3)cc2CC1=O	EWS-Fli block 64 | DNA binding inactive
CC(C)NC(=O)N1[C@@H](CO)[C@@H](c2ccccc2)C12CN(Cc1ccc(F)cc1)C2	none (no result: PAX8 inh HTS, HIV Env fusion)
CCOC(=O)N1CCN(C(=O)COc2cccc3c2CCN(CC)C3=O)CC1	none
CC(Oc1cccc(Cl)c1)C(=O)NCCCCc1ccccc1 (stereo unspecified)	EWS-Fli block 87 (no result: PGC1a acetyl inh, F508del corr) | DNA binding inactive
O=C(C[C@H]1C[C@H]2c3cc(NS(=O)(=O)c4ccc(F)cc4)ccc3O[C@H]2[C@H](CO)O1)NCc1ccc(Oc2ccccc2)cc1	PAX8 inh HTS 99, EWS-Fli block 54 | DNA binding inactive
Cc1cccc(Nc2nc(C)cc(C)c2C#N)c1	none
Cc1noc(C)c1NC(=O)Nc1ccc2c(c1)CC(=O)N([C@H](C)CO)C[C@H](C)[C@H](CN(C)C(=O)Nc1c(C)noc1C)O2	none
COc1ccc(S(=O)(=O)Nc2cccc3c2O[C@@H](CN(C)C(=O)Nc2ccc4c(c2)OCO4)[C@H](C)CN([C@@H](C)CO)C3=O)cc1	none (no result: PAX8 inh HTS)
COc1ccc(/C=C2/NC(=O)N(CC(=O)Nc3cccc(C)c3)C2=O)cc1O	EWS-Fli block 62 | DNA binding inactive
CCOC(=O)c1c(C)[nH]c(C(=O)COC(=O)c2ccncc2)c1C	none (no result: INS-1E GSIS act, PAX8 inh HTS, EWS-Fli block, HIV Env fusion, F508del corr)
CCOc1ccc2nc(NC3=NC(c4ccc(OC)cc4)CC(=O)N3)nc(C)c2c1 (stereo unspecified)	EWS-Fli block 57 (no result: PAX8 inh HTS, HIV Env fusion) | DNA binding inactive
CN(C)c1ccc(N=Nc2nc3ccccc3n2C)cc1	PAX8 inh HTS 90, EWS-Fli block 86 | DNA binding inactive
O=C(CCc1ccccc1)NC(c1cccs1)c1cc(Cl)c2cccnc2c1O (stereo unspecified)	PAX8 inh HTS 78, EWS-Fli block 58 (no result: PGC1a acetyl inh) | DNA binding inactive
CC(C)(C)OC(=O)NCCCCCc1cn([C@@H](CO)C(=O)NCCCCCCCCCCC(=O)N2CCN(C(=O)OC(C)(C)C)CC2)nn1	none (no result: INS-1E GSIS act, PGC1a acetyl inh)
COc1ccc(CN(C)C[C@H]2Oc3ccc(NC(=O)CCCCCC(=O)Nc4ccccc4N)cc3CC(=O)N([C@H](C)CO)C[C@H]2C)cc1	EWS-Fli block 56 (no result: PAX8 inh HTS) | DNA binding inactive
COC(=O)CC1(C(=O)OC)Oc2ccc(Br)cc2C(=O)N1c1cccc(Cl)c1Cl (stereo unspecified)	EWS-Fli block 64, HIV Env fusion 65 (no result: PGC1a acetyl inh) | DNA binding inactive
O=c1c2ccccc2oc2cc(C#CC3(O)CCCCC3)ccc12	EWS-Fli block 77 (no result: INS-1E GSIS act) | DNA binding inactive
CC(=O)N(C)C[C@H]1Oc2ccc(NC(=O)NC(C)C)cc2CC(=O)N(C)C[C@@H]1C	none (no result: PAX8 inh HTS, EWS-Fli block, PGC1a acetyl inh, HIV Env fusion, F508del corr)
C[C@H](CO)N1C[C@H](C)[C@H](CN(C)C(=O)Nc2ccc3c(c2)OCO3)Oc2ccc(NC(=O)Nc3ccc4c(c3)OCO4)cc2CC1=O	none (no result: PAX8 inh HTS, EWS-Fli block, PGC1a acetyl inh, HIV Env fusion, F508del corr)
CC(C)C#Cc1ccc2c(c1)O[C@@H](CN(C)C(=O)NC(C)C)[C@H](C)CN([C@@H](C)CO)S2(=O)=O	none
CCCNC(=O)N1CC2(C1)[C@H](c1ccccc1)[C@H](CO)N2C(=O)C1CC1	none (no result: HIV Env fusion)
COc1ccc(Cl)cc1S(=O)(=O)Nc1ccc2c(c1)n(C)c(=O)n2C	EWS-Fli block 54 (no result: PGC1a acetyl inh) | DNA binding inactive
C(=Cc1cnc2ccccc2n1)c1ccc2c(c1)OCO2	PAX8 inh HTS 97, EWS-Fli block 88, HIV Env fusion 68 | DNA binding inactive
Clc1ccc(-n2nnc(-c3nccs3)n2)cc1Cl	none (no result: INS-1E GSIS act, PGC1a acetyl inh, HIV Env fusion)
O=C(O)C[C@@H]1CC[C@@H](NC(=O)Nc2cc(F)ccc2F)[C@@H](CO)O1	none
COC(=O)C[C@H]1CC[C@H]2[C@@H](COc3ccc(NC(=O)Nc4ccc(Cl)cc4)cc3C(=O)N2C)O1	none
C(=Cc1nc2ccccc2o1)c1ccc2c(c1)OCO2	EWS-Fli block 69 | DNA binding inactive
Cc1cccc(NC(=O)CN2CCN(C(=O)CNC(=O)c3ccc(-c4ccccc4)cc3)CC2)c1C	EWS-Fli block 66 (no result: INS-1E GSIS act) | DNA binding inactive

Screening results: PubChem BioAssay, Broad Institute
